Values joined by “and” are separate entries in the source; they are usually repeats but may differ in a detail not shown here. Equal values may be shown once. Compounds without any hit were thinned out: in the full panel of roughly 83,000, 20% have a hit.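 Cell lines were cultured in 96-well plates, exposed to a single compound concentration, and assessed for percent growth 48 hours later.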 Active and inactive are the calls of the source. Rule for the calls: active = growth percent below 10; inactive = the rest.
Legend:
Test in all cases: NCI-60 one-dose screen, 48 h (100 = growth as untreated, 0 = no growth, -100 = all killed)
Details in all cases: 10 µM unless noted
NCI-H23 lung = test system: NCI-H23 lung
NCI-H226 lung = test system: NCI-H226 lung
NCI-H322M lung = test system: NCI-H322M lung
HOP-62 NSCLC = test system: HOP-62 NSCLC
NCI-H460 lung = test system: NCI-H460 lung
HOP-92 NSCLC = test system: HOP-92 NSCLC
NCI-H522 lung = test system: NCI-H522 lung
A549/ATCC NSCLC = test system: A549/ATCC NSCLC
786-0 renal = test system: 786-0 renal
COLO 205 colon = test system: COLO 205 colon

Measured: growth

Nc1ccc(N=Nc2ccc(S(=O)(=O)O)cc2)cc1S(=O)(=O)O
inactive: NCI-H23 lung 95.6% and 99.8% | NCI-H226 lung 110% and 99.8% | NCI-H322M lung 104% and 110% | HOP-62 NSCLC 118% and 101% | NCI-H460 lung 103% and 96.2% | HOP-92 NSCLC 90.9% and 72% | NCI-H522 lung 91% and 96.3% | A549/ATCC NSCLC 95.1% and 103% | 786-0 renal 104% and 106% | COLO 205 colon 125% and 119%

CN(C)CCCN1c2ccccc2Sc2ccc(Cl)cc21
inactive: NCI-H23 lung 90.4% and 112% and 111% | NCI-H226 lung 106% and 97.5% and 92.1% | NCI-H322M lung 77.4% and 105% and 71% | HOP-62 NSCLC 77.1% and 107% and 95.2% | NCI-H460 lung 101% and 105% and 100% | HOP-92 NSCLC 47.1% and 99.2% | NCI-H522 lung 72.3% and 97.6% | A549/ATCC NSCLC 103% and 94.4% | 786-0 renal 68% and 106% and 81.9% | COLO 205 colon 50.5% and 102% and 67.9%

CCC(C)C1(C2CCCC2)NC(=O)NC1=O (stereo not given)
inactive: NCI-H23 lung 103% and 101% | NCI-H226 lung 113% and 108% | NCI-H322M lung 99.1% and 115% | HOP-62 NSCLC 98.6% and 102% | NCI-H460 lung 117% and 107% | HOP-92 NSCLC 92.1% | NCI-H522 lung 77.2% and 105% | A549/ATCC NSCLC 100% and 106% | 786-0 renal 104% and 108% | COLO 205 colon 102% and 116%

O=C(CCc1ccc(O)cc1)N/N=C/c1cc(Br)ccc1O
inactive: NCI-H23 lung 61.4% | NCI-H226 lung 95.1% | NCI-H322M lung 38.9% | HOP-62 NSCLC 62.7% | NCI-H460 lung 29.7% | HOP-92 NSCLC 80.7% | NCI-H522 lung 77.5% | A549/ATCC NSCLC 47.6% | 786-0 renal 42% | COLO 205 colon 92%

CCN(CC)CCNc1ccc(C)c2sc3ccccc3c(=O)c12 (tested in a mixture with another compound)
inactive: NCI-H23 lung 46.1% and 52.4% | NCI-H226 lung 64.9% and 64.7% | NCI-H322M lung 30% and 56% | HOP-62 NSCLC 51.4% and 51.3% | HOP-92 NSCLC 68.6% and 38.1% | NCI-H522 lung 22.6% and 39.6% | A549/ATCC NSCLC 21.9% and 19.8% | 786-0 renal 33.7% and 37.3% | COLO 205 colon 27% and 14.7%
active: NCI-H460 lung 8.45% and 5.28%

CCN(CC)CCCC(C)N(Cc1ccccc1)CC(O)c1ccc(Cl)cc1 (stereo not given)
inactive: NCI-H23 lung 106% and 101% | NCI-H226 lung 98.9% and 110% | NCI-H322M lung 114% and 98% | HOP-62 NSCLC 97.3% and 92.8% | NCI-H460 lung 101% and 116% | HOP-92 NSCLC 71.7% and 95.2% | NCI-H522 lung 107% and 89.8% | A549/ATCC NSCLC 103% and 96.7% | 786-0 renal 108% and 96.8% | COLO 205 colon 103% and 111%

Cc1ncsc1CCO
inactive: NCI-H23 lung 96% and 94.8% | NCI-H226 lung 95.8% and 103% | NCI-H322M lung 126% and 89.4% | HOP-62 NSCLC 103% and 106% | NCI-H460 lung 118% and 106% | HOP-92 NSCLC 91.2% and 97.8% | NCI-H522 lung 94.5% and 85.9% | A549/ATCC NSCLC 96.2% and 92.5% | 786-0 renal 105% and 96.9% | COLO 205 colon 118% and 116%

CC(C)Cc1ccc(C(C)C(=O)NCc2ccc(Cn3c(=O)sn(CCCCl)c3=O)cc2)cc1 (stereo not given)
inactive: NCI-H226 lung 106% and 32.6% | NCI-H322M lung 101% and 73.9% | NCI-H460 lung 105% and 40.2%
101% (inactive) and -20.1% (active): A549/ATCC NSCLC
96.7% (inactive) and -59.1% (active): NCI-H23 lung
105% (inactive) and -38.5% (active): HOP-62 NSCLC
101% (inactive) and -71.6% (active): 786-0 renal
66.8% (inactive) and -65% (active): COLO 205 colon
85.5% (inactive) and -52.3% (active): NCI-H522 lung
105% (inactive) and -77.6% (active): HOP-92 NSCLC

O=C(Nc1cccc(Cl)c1)c1cc2ccccc2cc1O
inactive: NCI-H226 lung 45.8% and 40.6% | HOP-62 NSCLC 37.7% and 15.1% | 786-0 renal 53.6% and 17.3% | COLO 205 colon 104% and 42.6%
20.7% (inactive) and 9.25% (active): A549/ATCC NSCLC
15% (inactive) and -3.24% (active): NCI-H322M lung
active: NCI-H23 lung 4.9% and 9.55% | NCI-H460 lung 5.98% and 5.93% | HOP-92 NSCLC -30.8% and -32.5% | NCI-H522 lung 1.12% and 2.91%

COc1ccc2ccccc2c1/C=N/N1CCCCC1
inactive: NCI-H23 lung 97.2% | NCI-H226 lung 102% | NCI-H322M lung 105% | HOP-62 NSCLC 101% | NCI-H460 lung 109% | HOP-92 NSCLC 67.8% | NCI-H522 lung 86.9% | A549/ATCC NSCLC 95.7% | 786-0 renal 96.1% | COLO 205 colon 102%

COc1ccc2cc3[n+](cc2c1OC)CCc1cc2c(cc1-3)OCO2
inactive: NCI-H23 lung 43.4% and 50.4% | NCI-H226 lung 73.8% and 79.5% | NCI-H322M lung 96% and 99.4% | HOP-62 NSCLC 43.9% and 85.4% | NCI-H460 lung 75.9% and 88.9% | HOP-92 NSCLC 76.1% and 20.6% | NCI-H522 lung 68.7% and 53% | A549/ATCC NSCLC 75.1% and 59.4% | 786-0 renal 73.5% and 66.9% | COLO 205 colon 59.5% and 68.4%

CC1=C(/C=C/C(C)=C/C=C/C(C)=C/C(=O)O)C(C)(C)CCC1
inactive: NCI-H23 lung 86.6% and 96.1% and 98.3% | NCI-H226 lung 93% and 92.1% and 88.2% | NCI-H322M lung 94.2% and 101% | HOP-62 NSCLC 73% and 75.4% | NCI-H460 lung 91.2% and 91.7% and 90.6% | HOP-92 NSCLC 66.8% and 77% and 26.4% | NCI-H522 lung 64.8% and 79.3% | A549/ATCC NSCLC 73.4% and 88.2% and 80.3% | 786-0 renal 96.6% and 85.6% and 102% | COLO 205 colon 108% and 93.2% and 145%

CCC(O)c1ccccc1 (stereo not given)
inactive: NCI-H23 lung 112% and 113% | NCI-H226 lung 96.1% and 109% | NCI-H322M lung 114% and 105% | HOP-62 NSCLC 87.2% and 109% | NCI-H460 lung 106% and 104% | HOP-92 NSCLC 117% and 91.6% | NCI-H522 lung 101% and 86.4% | A549/ATCC NSCLC 104% and 99.4% | 786-0 renal 94.6% and 106% | COLO 205 colon 128% and 111%

CCCCCN(CCCCC)CC(O)c1cc2c(c3ccccc13)CCCC2 (stereo not given)
active: HOP-92 NSCLC -14.4%
inactive: NCI-H23 lung 31.5% and 40.8% | NCI-H226 lung 69.8% and 53.2% | NCI-H322M lung 71.3% and 38.5% | HOP-62 NSCLC 36.2% and 75.6% | NCI-H460 lung 38.7% and 25.8% | NCI-H522 lung 53% and 50.1% | A549/ATCC NSCLC 71.1% and 59.9% | 786-0 renal 39.1% and 27.2% | COLO 205 colon 40.7%

CNc1ccc2nc3ccc(=[N+](C)C)cc-3sc2c1
36.4% (inactive) and -4.83% (active): HOP-92 NSCLC
inactive: NCI-H226 lung 63% and 51.4% | NCI-H322M lung 30.7% and 28.1% | 786-0 renal 37.7% and 20.6%
9.72% (active) and 11.9% (inactive): NCI-H460 lung
active: NCI-H23 lung 1.76% and -7.91% | HOP-62 NSCLC 7.64% and 7.54% | NCI-H522 lung -19.9% and 8.62% | A549/ATCC NSCLC 3.27% and 5.26% | COLO 205 colon -22.3% and -30.4%

Reference: PubChem BioAssay (NCI)
